# ChEMBL document CHEMBL3988442, “University of Dundee, Small-Polar-MMV Screening Library” (2021)
# Among all 69,000 compounds or so, about 1,000 (1.4%) showed an effect of 50% or more. This is one part of a sample in which strong results are shown more often than they occur.
# System: Leishmania donovani
# Experiment: Leishmania intramacrophage assay
# Type: functional, organism-based
# Design: scale not given: in the data most compounds retested in dose-response had high values
structure (smiles),measurement,setting,value
CCn1c(NCc2ccco2)nc2c(C)nn(C)c2c1=O,Percent Effect,"30 µM, 30.03 µM",16.24%
Cc1cc(CN2CCN(C(C)C)C(CCO)C2)[nH]n1 (stereo not drawn),Percent Effect,"30.3 µM, […]",0.4197%
c1ccc(Cc2nnc([C@H]3CCN(C4CCCCC4)C3)o2)cc1,Percent Effect,"30.3 µM, […]",11.62%
COc1ccccc1-n1nc(CC(C)C)nc1CSc1nnc(N)s1,Percent Effect,"30.3 µM, […]",13.73%
CN(C)C(=O)COC[C@]12COC[C@H]1CN(C1CCCC1)C2.O=C(O)C(F)(F)F,Percent Effect,"30.3 µM, […]",40.35%
CC(C)(C)NC(=O)CN1CCNCC1.Cl.Cl,Percent Effect,"30.3 µM, […]",11.16%
O=C(O)C(F)(F)F.O=C1CC2(CCN(CC3CC3)C2)CN1c1ccc2c(c1)OCO2 (stereo not drawn),Percent Effect,"30 µM, 30.03 µM",25.29%
Cc1c(C(C)N)cnn1-c1cccc2ccccc12 (stereo not drawn),Percent Effect,"30.3 µM, […]",22.69%
Cc1ccc(-c2noc(CCC(=O)NC(C)Cn3cccn3)n2)cc1 (stereo not drawn),Percent Effect,"30.3 µM, […]",22.16%
CCCc1ccc(S(=O)(=O)Nc2ccc(=O)n(C)c2)cc1,Percent Effect,30 µM,20.55%
Cn1cc(NS(=O)(=O)c2ccc(C(F)(F)F)cc2)ccc1=O,Percent Effect,30 µM,-2.5%
Cc1ccc(S(=O)(=O)Nc2ccc(=O)n(C)c2)cc1,Percent Effect,"30 µM, 30.03 µM",54.33%
CCN1CC2(CC1=O)CN(Cc1ccoc1)CCN(C(=O)C(C)C)C2 (stereo not drawn),Percent Effect,"30.3 µM, […]",8.034%
O=C(c1ccc(Br)o1)N1CCN(Cc2ccc(OC(F)(F)F)cc2)CC1,Percent Effect,"30 µM, 30.03 µM",31.07%
CN(CCc1cccc2ccccc12)Cc1nc(N)nc(N(C)C)n1,Percent Effect,"30.3 µM, […]",94.18%
CN(Cc1nc(N)nc(N(C)C)n1)Cc1cccc2ccccc12,Percent Effect,"30.3 µM, […]",1.643%
CN(CC(=O)Nc1cccc(F)c1)Cc1nc(N)nc(N(C)C)n1,Percent Effect,"30.3 µM, […]",21.77%
Cc1ccc(CN2CCCC3(CCN(S(C)(=O)=O)C3)C2)o1.O=C(O)C(F)(F)F (stereo not drawn),Percent Effect,"30 µM, 30.03 µM",4.141%
COCc1cc(NCCCSc2nnc(C)s2)ncn1,Percent Effect,"30.3 µM, […]",26.84%
COc1cc(NCCCSc2nnc(C)s2)ncn1,Percent Effect,"30.3 µM, […]",57.45%
Cc1nnc(SCCCNc2cc(C3CC3)ncn2)s1,Percent Effect,"30.3 µM, […]",31.22%
Cc1nnc2n1CCN(C(=O)COCCOc1ccccc1)C2,Percent Effect,"30 µM, 30.03 µM",16.55%
Cc1cc(CN2CCCC(C)(CO)C2)ccc1F (stereo not drawn),Percent Effect,"30 µM, 30.03 µM",31.69%
Cc1nc(C)n(CC2CN(Cc3noc(C4CC4)n3)CCO2)n1 (stereo not drawn),Percent Effect,"30.3 µM, […]",-6.202%
Cc1cnc(CCNC(=O)C2CCN(S(=O)(=O)c3ccc(F)cc3)C2)s1 (stereo not drawn),Percent Effect,"30.3 µM, […]",33.75%
COCCN1CCC(CN(CC2CCCO2)C(=O)COC)CC1 (stereo not drawn),Percent Effect,"30 µM, 30.03 µM",-10.91%
COCCN1CCC(CN(CC2CCCO2)C(=O)Cc2cccs2)CC1 (stereo not drawn),Percent Effect,"30.3 µM, […]",8.21%
COCCN1CCC(CN(CC2CCCO2)C(=O)Cn2cccn2)CC1 (stereo not drawn),Percent Effect,"30.3 µM, […]",58.18%
Cc1nc(NC(=O)N2CCCC(C(C)(C)O)C2)nn1C (stereo not drawn),Percent Effect,"30.3 µM, […]",-6.912%
O=C(C1CC2(CCNCC2)CN1)N1CCN(c2ccccc2)CC1 (stereo not drawn),Percent Effect,"30.3 µM, […]",-6.874%
Cc1cccc(N2CCN(C(=O)C3CC4(CCNCC4)CN3)CC2)n1 (stereo not drawn),Percent Effect,"30.3 µM, […]",82.82%
Cc1cnccc1N1CCN(C(=O)C2CC3(CCNCC3)CN2)CC1 (stereo not drawn),Percent Effect,"30.3 µM, […]",-56.52%
Cc1cccc(-c2nc(C)nn2CN2CCC3(CC2)OCCO3)c1,Percent Effect,"30.3 µM, […]",-6.145%
Cc1nnc(SCc2cc(=O)n3c4c(sc3n2)CCCC4)[nH]1,Percent Effect,"30.3 µM, […]",36.41%
CCc1nnc(SCc2cc(=O)n3c4c(sc3n2)CCCC4)[nH]1,Percent Effect,"30.3 µM, […]",54.93%
CCCc1nnc(SCc2cc(=O)n3c4c(sc3n2)CCCC4)[nH]1,Percent Effect,"30.3 µM, […]",1.73%
CN[C@@H]1CCC[C@@H](Oc2ccccc2Oc2ccc(C)cc2)[C@@H]1O,Percent Effect,"30.3 µM, […]",98.74%
COCC1CCN(S(=O)(=O)N2C[C@H](c3ccccc3)[C@@H](N)C2)CC1,Percent Effect,"30.3 µM, […]",12.44%
Cc1occc1C(=O)N1C[C@@H](C(=O)N2CCCCO2)C[C@H]2OCC[C@H]21,Percent Effect,"30.3 µM, […]",22.98%
CN(CC(=O)Nc1cc(C(C)(C)C)n[nH]1)S(C)(=O)=O,Percent Effect,"30.3 µM, […]",-19.26%
CN(CC(=O)Nc1cc(-c2cc(Cl)cc(Cl)c2)[nH]n1)S(C)(=O)=O,Percent Effect,"30.3 µM, […]",5.087%
CN(CC(=O)Nc1cc(CC2CCCCC2)n[nH]1)S(C)(=O)=O,Percent Effect,"30.3 µM, […]",66.78%
Cc1nc(CN2CCCC2c2c(C)nn(C)c2Cl)no1 (stereo not drawn),Percent Effect,"30 µM, 30.03 µM",17.3%
CN(C)Cc1cc(C2CCCCN2S(=O)(=O)Cc2ccccc2)nn1C.Cl (stereo not drawn),Percent Effect,"30.3 µM, […]",-6.731%
CC(NCC(N)=O)c1c(F)cccc1Cl (stereo not drawn),Percent Effect,"30.3 µM, […]",61.56%
CNC(=O)NC(C)c1c(F)cccc1Cl (stereo not drawn),Percent Effect,"30.3 µM, […]",-84.02%
CC(C)NC(=O)CNC(C)c1c(F)cccc1Cl (stereo not drawn),Percent Effect,"30.3 µM, […]",-24.44%
Cn1c(-c2ccccc2Cl)nc2cc(C(=O)NCC3(CO)CC3)cnc21,Percent Effect,"30.3 µM, […]",6.788%
O=c1n(CCNCc2cccc3ccccc23)nc2ccccn12,Percent Effect,"30.3 µM, […]",37.73%
CCC(O)c1nc2c([nH]1)CC(C)(C)CNC2=O (stereo not drawn),Percent Effect,"30.3 µM, […]",4.98%
Cn1ncc2c1C(COCC1CC1)CN(Cc1ccoc1)C2 (stereo not drawn),Percent Effect,"30 µM, 30.03 µM",18.09%
O=C(NCCN1CCC(c2cccs2)CC1)Nc1cccs1,Percent Effect,"30 µM, 30.03 µM",29.53%
O=C(NCCc1ccccc1)NCCN1CCC(c2cccs2)CC1,Percent Effect,"30.3 µM, […]",51.71%
